PubChem BioAssay AID1259240 (Keith Lab, Institute of Cancer Science, University of …, 2017)
A number with no mark means an inactive call. The source made the active and inactive calls. No stated cut-off is given here; in the data, active means fold change mostly below about -2 (no sharp cut-off); inactive means mostly above about -1.8.

Experiment: TERT promoter activity modulators, primary screen, cell-based, luciferase reporter, human (AID 1259240)
Conditions: A2780 TERT promoter luciferase reporter, 16 h; at 20 µM, fold versus average of vehicle-only wells

Compound | fold change | outcome
CC(C)CCNS(=O)(=O)c1ccc2c(c1)n(C)c(=O)c(=O)n2C | 1.28 | –
CCc1ccc2[nH]cc(S(=O)(=O)c3ccc(C)c(C)c3)c(=O)c2c1 | 1.15 | –
COCCNc1cc(C)nc2c(-c3ccc(Cl)cc3)c(C)nn12 | -1.07 | –
O=C(NCCCN1CCCC1)C(=O)Nc1ccc2nc3n(c(=O)c2c1)CCCCC3 | 1.01 | –
O=C(CC1(O)C(=O)N(CCc2ccccc2)c2ccc(Cl)cc21)c1ccc(F)cc1 (configuration not stated) | -1.87 | –
Cc1noc(C(=O)NC(C)C)c1Cl | 1.11 | –
COCCN1C(=O)c2oc3ccc(F)cc3c(=O)c2C1c1cccc(O)c1 (configuration not stated) | -1.86 | –
O=S1(=O)NC(=NC2CCCCCC2)c2ccccc21 | – | inactive
CC(C)C(NS(=O)(=O)c1ccc2c(c1)oc(=O)n2C)C(=O)N1CCN(c2ccccc2F)CC1 (configuration not stated) | 1.1 | –
O=C(NC1CCCC1)c1ccc(CNc2c(NC3CCCC3)c(=O)c2=O)cc1 | 1.06 | –
C=CCn1c(SCC(=O)N2CCCCC2)nc2sc3c(c2c1=O)CCC3 | -1.53 | –
CC(=O)N1CSCC1C(=O)N1CCN(c2ccc(N3CCOCC3)nn2)CC1 (configuration not stated) | -1.03 | –
